Results on 40 compounds are retold here after PubChem BioAssay (EPA / NIEHS).

Active and inactive are the calls of the source. The calls were made as follows: active = hit-call score of the fitted dose curve at least 0.9, where 1 is the maximum; inactive = score below 0.9.

This test is described as follows: ATG_ISRE_CIS: Attagene CIS-FACTORIAL HepG2 Assay for human Interferon Regulatory Factor 1 (IRF1) binding to an Interferon-Stimulated Response Element (ISRE) (AID 2282948). The note with it: HepG2 ISRE cis-reporter (Attagene), mRNA transcription readout; actives raise or lower the signal. How it is done:
ATG_CIS is a cell-based, multiplexed-readout assay that uses HepG2, a human liver cell line, with measurements taken at 24 hours after chemical dosing in a 24-well plate.ATG_ISRE_CIS is one of 52 assay component(s) measured or calculated from the ATG_CIS assay. It is designed to make measurements of mRNA induction, a form of inducible reporter, as detected with fluorescence intensity signals by Reverse transcription polymerase chain reaction (RT-PCR) and Capillary electrophoresis technology.Data from the assay component ATG_ISRE_CIS was analyzed into 1 assay endpoint. This assay endpoint, ATG_ISRE_CIS, was analyzed with bidirectional fitting relative to DMSO as the negative control and baseline of activity. Using a type of inducible reporter, measures of mRNA for gain or loss-of-signal activity can be used to understand the reporter gene at the transcription factor-level as they relate to the gene IRF1. Furthermore, this assay endpoint can be referred to as a primary readout, because this assay has produced multiple assay endpoints where this one serves a reporter gene function. To generalize the intended target to other relatable targets, this assay endpoint is annotated to the dna binding intended target family, where the subfamily is interferon regulatory factors.
Human liver HepG2 cells are transiently transfected with multiple reporter transcription units (MRTUs) in 6-well plates using FuGene 6 reagent (Roche; 3 ml FuGene/1 mg DNA). The MRTU constructs are regulated by a cis-regulating element (promoter). […] A major difference between the CIS and TRANS system is that in CIS activities of endogenous TFs are measured, whereas the TRANS assay evaluates changes in activities of exogenous, chimeric NR-Gal4 proteins. […] At the end of 24 hour incubation, total RNA was isolated using TriZol reagent (Invitrogen). The isolated RNA is then reverse-transcribed using oligo(dT) primer and Mo-MLV reverse transcriptase (Invitrogen) with DNAse I (Ambion) treatment for 30 min. The one-tenth of the produced cDNA was amplified by PCR using Taq DNA polymerase (Invitrogen) and two reporter sequence-specific primers. The PCR products were fluorescently labeled by primer extension with 6-arboxyfluorescein (6-FAM) 5'-labeled reporter sequence-specific primer (2 min at 95 C, 20 s at 68 C and 10 min at 72 C) and these products were digested with 5U of HpaI (New England Biolabs) for 2h at 37 C. The fragments were purified using Qiaquick PCR columns (Qiagen), analyzed on an ABI 3130xL genetic analyzer (Applied Biosystems) with peak positions identified by using a set of X-rhodamine (ROX)-labeled MapMarker1000 molecular weight standards (BioVentures). The raw capillary electrophoresis data was processed using Attagraph software (Attagene).
Regarding `O=C1CCCCCN1`, the call was inactive.

For `CCNc1ccccc1`, the compound was classed as inactive.

With `CCc1cc(SCc2sc(-c3ccc(C(F)(F)F)cc3)nc2CN2CCN(c3ccc(OC)cc3)CC2)ccc1OCC(=O)O`, the AC50 (in general, the concentration at which the activity in the assay is half-maximal) is 14 µM (active).

In the case of `O=C(OC[C@H]1O[C@@H](OC(=O)c2cc(O)c(O)c(OC(=O)c3cc(O)c(O)c(O)c3)c2)[C@H](OC(=O)c2cc(O)c(O)c(OC(=O)c3cc(O)c(O)c(O)c3)c2)[C@@H](OC(=O)c2cc(O)c(O)c(OC(=O)c3cc(O)c(O)c(O)c3)c2)[C@@H]1OC(=O)c1cc(O)c(O)c(OC(=O)c2cc(O)c(O)c(O)c2)c1)c1cc(O)c(O)c(OC(=O)c2cc(O)c(O)c(O)c2)c1`, the compound was classed as inactive.

For the compound `Cc1ccc(C)c(O)c1`, the outcome was inactive.

As to `CCOC(=O)CC(CC(=O)OCC)(OC(C)=O)C(=O)OCC`, the result was inactive.

On to `CC(=O)OC[C@H]1O[C@@](COC(C)=O)(O[C@H]2O[C@H](COC(C)=O)[C@@H](OC(C)=O)[C@H](OC(C)=O)[C@H]2OC(C)=O)[C@@H](OC(C)=O)[C@@H]1OC(C)=O`, for which the call was inactive.

Turning to `On1ccccc1=S`, the compound was classed as inactive.

In the case of `C=CCCCCCCCCC(=O)O`, the call was inactive.

For `C[C@](N)(Cc1ccc(O)c(O)c1)C(=O)O`, the result was inactive.

Turning to `COc1ccc(-n2nc(C(F)F)cc2-c2ccc(S(C)=O)cc2)cc1` (stereo not given), the compound was called inactive.

As for `CC(C)=CCC/C(C)=C/CO`, the call was inactive.

With `CCCCCCc1ccc(O)cc1O`, the AC50 was 55.7 µM (active).

As for `O=C(O)c1cccc(N(Cc2cccnc2)c2ccc(OC(F)F)c(OC(F)F)c2)c1`, the outcome was inactive.

Regarding `O=C(O)c1cccc(Oc2ccccc2)c1`, the result was inactive.

As to `O=C(NS(=O)(=O)/C=C/c1ccccc1)c1ccc(F)cc1Cl`, the compound was called inactive.

As for `O=C(CCCCCCCCc1cccnc1)N1CCC(C=C(c2ccccc2)c2ccccc2)CC1`, the AC50 is 16.7 µM (active).

For `Cc1c(-c2cccnc2)c2ccccc2n1CCCCC(=O)O`, the compound was called inactive.

On to `COc1ccc2sc(C(=O)Nc3nnn[nH]3)c(OC(C)C)c2c1`, for which the half-maximal activity concentration (AC50) was 44.1 µM (active).

`O=C(O)c1cc(N=Nc2ccc(S(=O)(=O)Nc3ccccn3)cc2)ccc1O`: the result was inactive.

With `CCCCCCCCCCCCCCCO`, the result was inactive.

For the compound `Clc1nc(Cl)c(Cl)c(Cl)c1Cl`, the call was inactive.

Consider `Nc1nc2ncc(CNc3ccc(C(=O)N[C@@H](CCC(=O)O)C(=O)O)cc3)nc2c(=O)[nH]1`, for which the outcome was inactive.

For `CCN(C(=O)c1cc(C)cc(OC[C@H](C)Nc2ccncc2)c1)C(C)C`, the result was inactive.

Consider `COCCOCCOCCOC`, for which the compound was called inactive.

In the case of `CC(C)CCCCCCOC(=O)c1ccc(C(=O)OCCCCCCC(C)C)c(C(=O)OCCCCCCC(C)C)c1`, the call was inactive.

Consider `CC1=CC(=O)CC(C)(C)C1`, for which the compound was called inactive.

Take `CCCCCCCCCCCCc1ccccc1`: the compound was classed as inactive.

As for `CC(C)(O)c1coc(S(=O)(=O)NC(=O)Nc2c3c(cc4c2CCC4)CCC3)c1`, the compound was classed as inactive.

Regarding `CC(=O)OCCC(C)C`, the call was inactive.

As for `CN(C)c1ccc(Cc2ccc(N(C)C)cc2)cc1`, the result was inactive.

As to `CC1(C)C(=O)N(Br)C(=O)N1Br`, the call was inactive.

Regarding `O=P(OC(CCl)CCl)(OC(CCl)CCl)OC(CCl)CCl`, the concentration at half-maximal activity (AC50) is 23.2 µM (active).

Regarding `CCOC(=O)c1ccc(C2CCC(NC[C@H](O)COc3ccc(O)c(NS(C)(=O)=O)c3)CC2)cc1` (stereo not given in full), the concentration at half-maximal activity (AC50) was 51.5 µM (active).

Consider `C=CC(=C)CCC=C(C)C`, for which the result was inactive.

In the case of `Cn1c(=O)cc(Oc2ccc(F)cc2F)c2cnc(NCC(C)(C)O)nc21`, the call was inactive.

On to `Fc1ccccc1[C@@H](F)COC1CCC(Nc2ncnc3[nH]ncc23)CC1` (stereo not given in full), for which the concentration at half-maximal activity (AC50) was 100 µM (active).

As for `Nc1cccc(N)c1`, the compound was classed as inactive.

For `CCCCC(CC)COC(=O)CCCCCCCCC(=O)OCC(CC)CCCC` (stereo not given), the call was inactive.

Take `CC(C)=CCC/C(C)=C\CO`: the result was inactive.
